Assay [1] is described as follows: NCI Yeast Anticancer Drug Screen. Data for the rad50 strain (AID 155).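 Also: 0% = growth of vehicle-only cultures of the same strain.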 Particulars: S. cerevisiae rad50 strain growth inhibition, hits give high values. An outline of the steps: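 Vehicle-treated cultures provide the reference for the growth inhibition reported for compound-exposed, repair-deficient yeast.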
Assay [2] can be described thus: NCI Yeast Anticancer Drug Screen. Data for the mec2-1 strain (AID 157). Particulars: S. cerevisiae mec2-1 strain, hits give high values. An outline of the steps: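 Readout is yeast growth inhibition, normalised to vehicle-treated controls, in the mec2-1 strain exposed to compound.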
Assay [3] is described as follows: NCI Yeast Anticancer Drug Screen. Data for the sgs1 mgt1 strain (AID 161).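 Also: 0% = growth of cultures given vehicle only.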 To be noted: S. cerevisiae sgs1 mgt1 strain, hits give high values. An outline of the steps: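 Compounds are added to genetically altered yeast, and growth is compared with cultures given vehicle alone to give percent inhibition.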
Assay [4] can be described thus: NCI Yeast Anticancer Drug Screen. Data for the cln2 rad14 strain (AID 165).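 Also: 0% = growth equal to vehicle treated cultures.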 Particulars: S. cerevisiae cln2 rad14 strain, hits give high values. A digest of the protocol: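 Relative to vehicle controls, growth inhibition of compound-treated cln2 rad14 yeast was recorded.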
The nature of assay [5]: NCI Yeast Anticancer Drug Screen. Data for the bub3 strain (AID 167). To be noted: S. cerevisiae bub3 mutant strain, hits give high values. An outline of the steps:
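Mutant yeast screening strain plus compound; vehicle-treated cultures serve as the 0% inhibition reference.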

Assay [6] in a line: NCI Yeast Anticancer Drug Screen. Data for the mlh1 rad18 strain (AID 175). Particulars: S. cerevisiae mlh1 rad18 strain growth inhibition, hits give high values. An outline of the steps:
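Test agents were incubated with a yeast strain of defined genotype (DNA damage repair defect). Inhibition of growth was derived by comparison with vehicle-exposed cultures.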

[7] abbreviates: at 5.0 µM (retest, dose inferred, filed as 0.5).
Setting [8] is: at 50.0 µM (retest, dose inferred, filed as 5.0).

About 79,000 compounds went through this panel and 15% of them were active in at least one assay; those are over-represented in the sample as a whole. Values without a mark were called inactive. Active and inactive are the calls of the source. Rule as the data show it: active = growth inhibition above about 70%; inactive = the rest.

On to `ClCC[Se](Cl)(Cl)c1ccccc1`, for which the growth inhibition in assay [1] (setting [7]) is 33%; in assay [1] (setting [8]) it was 75% (active); in assay [1] (at 50.0 µM) it was 42.9%; in assay [2] (setting [7]), 19%; in assay [2] (setting [8]), 20%; in assay [2] (at 50.0 µM) it was 55.6%. Further, the growth inhibition in assay [3] (setting [7]) was 29%; in assay [3] (setting [8]) it was 48%; in assay [3] (at 50.0 µM), 72% (active); in assay [4] (setting [7]) it was 25%; in assay [4] (setting [8]) it was 44%; in assay [4] (at 50.0 µM), 60.5%. Also, the growth inhibition in assay [5] (setting [7]) was 6%; in assay [5] (setting [8]), 46%; in assay [5] (at 50.0 µM), 53.2%; in assay [6] (setting [7]) it was 33%; in assay [6] (setting [8]), 68%; in assay [6] (at 50.0 µM), 86.2% (active).

In the case of `CCCC[As](CCCC)SC1CCC2(C)C(=CCC3C4CCC(=O)C4(C)CCC32)C1` (stereo not given), the growth inhibition in assay [1] (setting [7]) was 16%; in assay [1] (setting [8]), 92% (active); in assay [1] (at 50.0 µM), 95.7% (active); in assay [2] (setting [7]), 6%; in assay [2] (setting [8]) it was 87% (active); in assay [2] (at 50.0 µM), 83.6% (active). The growth inhibition in assay [3] (setting [7]) was 21%; in assay [3] (setting [8]) it was 76% (active); in assay [3] (at 50.0 µM), 97% (active); in assay [4] (setting [7]) it was 5%; in assay [4] (setting [8]), 64%; in assay [4] (at 50.0 µM), 82.3% (active). For the same compound, the growth inhibition was 3% in assay [5] (setting [7]); 87% (active) in assay [5] (setting [8]); 84% (active) in assay [5] (at 50.0 µM); 13% in assay [6] (setting [7]); 88% (active) in assay [6] (setting [8]); 98.8% (active) in assay [6] (at 50.0 µM).

Consider `CCC[CH2][Sn]1([CH2]CCC)[O]C(=O)c2ccc(C)cc2[O]1`, for which the growth inhibition in assay [1] (setting [7]) was 79% (active); in assay [1] (setting [8]) it was 99% (active); in assay [1] (at 50.0 µM), 98.8% (active); in assay [2] (setting [7]), 84% (active); in assay [2] (setting [8]), 99% (active); in assay [2] (at 50.0 µM) it was 99.3% (active). The growth inhibition is 85% (active) in assay [3] (setting [7]); 98% (active) in assay [3] (setting [8]); 99.2% (active) in assay [3] (at 50.0 µM); 76% (active) in assay [4] (setting [7]); 98% (active) in assay [4] (setting [8]); 98% (active) in assay [4] (at 50.0 µM). Besides, the growth inhibition in assay [5] (setting [7]) is 84% (active); in assay [5] (setting [8]), 98% (active); in assay [5] (at 50.0 µM), 98.7% (active); in assay [6] (setting [7]), 82% (active); in assay [6] (setting [8]), 97% (active); in assay [6] (at 50.0 µM), 98.8% (active).

For `CC[n+]1c(/C=C/c2ccc(N(CCCl)CCCl)cc2)ccc2cc(Br)ccc21`, the growth inhibition in assay [1] (setting [7]) was 97% (active); in assay [1] (setting [8]), 97% (active); in assay [1] (at 50.0 µM) it was 85.5% (active); in assay [2] (setting [7]), 96% (active); in assay [2] (setting [8]), 96% (active); in assay [2] (at 50.0 µM) it was 84% (active). Further, the growth inhibition in assay [3] (setting [7]) was 98% (active); in assay [3] (setting [8]), 98% (active); in assay [3] (at 50.0 µM), 82.9% (active); in assay [4] (setting [7]), 90% (active); in assay [4] (setting [8]), 90% (active); in assay [4] (at 50.0 µM), 82% (active). In addition, the growth inhibition in assay [5] (setting [7]) is 96% (active); in assay [5] (setting [8]), 96% (active); in assay [5] (at 50.0 µM), 85.2% (active); in assay [6] (setting [7]), 96% (active); in assay [6] (setting [8]) it was 96% (active); in assay [6] (at 50.0 µM), 82.2% (active).

For `[Pt].c1ccc([PH+](c2ccccc2)c2ccccc2)cc1.c1ccc([PH+](c2ccccc2)c2ccccc2)cc1.c1ccc([PH+](c2ccccc2)c2ccccc2)cc1.c1ccc([PH+](c2ccccc2)c2ccccc2)cc1`, the growth inhibition in assay [1] (setting [7]) is 31%; in assay [1] (setting [8]), 62%; in assay [1] (at 50.0 µM), 68.5%; in assay [2] (setting [7]), 27%; in assay [2] (setting [8]), 61%; in assay [2] (at 50.0 µM), 42.7%. The growth inhibition in assay [3] (setting [7]) is 40%; in assay [3] (setting [8]), 82% (active); in assay [3] (at 50.0 µM), 62.3%; in assay [4] (setting [7]), 49%; in assay [4] (setting [8]), 55%; in assay [4] (at 50.0 µM), 64%. The growth inhibition in assay [5] (setting [7]) was 42%; in assay [5] (setting [8]) it was 54%; in assay [5] (at 50.0 µM), 62.5%; in assay [6] (setting [7]), 27%; in assay [6] (setting [8]), 86% (active); in assay [6] (at 50.0 µM), 41.5%.

Take `Oc1c(Cl)c(Cl)cc(Cl)c1Cc1c(Cl)cc(Cl)c(Cl)c1[O][Pb]([c]1ccccc1)([c]1ccccc1)[c]1ccccc1`: the growth inhibition in assay [1] (setting [7]) is 99% (active); in assay [1] (setting [8]), 87% (active); in assay [1] (at 50.0 µM), 99.5% (active); in assay [2] (setting [7]), 99% (active); in assay [2] (setting [8]), 90% (active); in assay [2] (at 50.0 µM) it was 99.5% (active). The growth inhibition in assay [3] (setting [7]) is 99% (active); in assay [3] (setting [8]), 89% (active); in assay [3] (at 50.0 µM) it was 99.7% (active); in assay [4] (setting [7]), 99% (active); in assay [4] (setting [8]), 87% (active); in assay [4] (at 50.0 µM), 99% (active). Also, the growth inhibition is 99% (active) in assay [5] (setting [7]); 89% (active) in assay [5] (setting [8]); 99.3% (active) in assay [5] (at 50.0 µM); 99% (active) in assay [6] (setting [7]); 87% (active) in assay [6] (setting [8]); 99.5% (active) in assay [6] (at 50.0 µM).

As to `COC(=O)[CH2][Sn]([CH2]C(=O)OC)([CH]1CCCCC1)[CH]1CCCCC1`, the growth inhibition in assay [1] (setting [7]) is 3%; in assay [1] (setting [8]), 65%; in assay [1] (at 50.0 µM) it was 98.4% (active); in assay [2] (setting [7]), -3%; in assay [2] (setting [8]), 45%; in assay [2] (at 50.0 µM), 97.2% (active). Besides, the growth inhibition in assay [3] (setting [7]) is 2%; in assay [3] (setting [8]) it was 69%; in assay [3] (at 50.0 µM), 99.2% (active); in assay [4] (setting [7]), 5%; in assay [4] (setting [8]), 33%; in assay [4] (at 50.0 µM), 98% (active). Moreover, the growth inhibition was 1% in assay [5] (setting [7]); 59% in assay [5] (setting [8]); 97.2% (active) in assay [5] (at 50.0 µM); 2% in assay [6] (setting [7]); 48% in assay [6] (setting [8]); 98.5% (active) in assay [6] (at 50.0 µM).

For `N#C[S-].[Ce+3].c1cnc2c(c1)ccc1cccnc12.c1cnc2c(c1)ccc1cccnc12.c1cnc2c(c1)ccc1cccnc12`, the growth inhibition in assay [1] (setting [7]) is 96% (active); in assay [1] (setting [8]), 99% (active); in assay [1] (at 50.0 µM), 92% (active); in assay [2] (setting [7]) it was 99% (active); in assay [2] (setting [8]), 100% (active); in assay [2] (at 50.0 µM) it was 94.8% (active). Moreover, the growth inhibition in assay [3] (setting [7]) was 100% (active); in assay [3] (setting [8]) it was 100% (active); in assay [3] (at 50.0 µM) it was 91% (active); in assay [4] (setting [7]), 94% (active); in assay [4] (setting [8]), 98% (active); in assay [4] (at 50.0 µM), 93.5% (active). The growth inhibition in assay [5] (setting [7]) was 99% (active); in assay [5] (setting [8]), 99% (active); in assay [5] (at 50.0 µM) it was 93% (active); in assay [6] (setting [7]), 97% (active); in assay [6] (setting [8]), 99% (active); in assay [6] (at 50.0 µM), 92.8% (active).

As to `COc1ccc(C[C@H]2NC[C@H](O)[C@H]2OC(C)=O)cc1`, the growth inhibition in assay [1] (setting [7]) was 34%; in assay [1] (setting [8]) it was 99% (active); in assay [1] (at 50.0 µM), 92.5% (active); in assay [2] (setting [7]), 29%; in assay [2] (setting [8]) it was 99% (active); in assay [2] (at 50.0 µM), 93.8% (active). The growth inhibition is 27% in assay [3] (setting [7]); 99% (active) in assay [3] (setting [8]); 92.3% (active) in assay [3] (at 50.0 µM); 43% in assay [4] (setting [7]); 99% (active) in assay [4] (setting [8]); 89.9% (active) in assay [4] (at 50.0 µM). Besides, the growth inhibition in assay [5] (setting [7]) is 27%; in assay [5] (setting [8]) it was 99% (active); in assay [5] (at 50.0 µM), 92.2% (active); in assay [6] (setting [7]), 51%; in assay [6] (setting [8]), 98% (active); in assay [6] (at 50.0 µM) it was 91% (active).

`O=C1OCC2CC3C4C=CC(C4)C3C12` (stereo not given): the growth inhibition in assay [1] (setting [7]) is 40%; in assay [1] (setting [8]), 99% (active); in assay [1] (at 50.0 µM) it was 99.2% (active); in assay [2] (setting [7]), 47%; in assay [2] (setting [8]) it was 100% (active); in assay [2] (at 50.0 µM), 99.5% (active). For the same compound, the growth inhibition is 69% in assay [3] (setting [7]); 99% (active) in assay [3] (setting [8]); 99.4% (active) in assay [3] (at 50.0 µM); 4% in assay [4] (setting [7]); 99% (active) in assay [4] (setting [8]); 99% (active) in assay [4] (at 50.0 µM). In addition, the growth inhibition in assay [5] (setting [7]) was 20%; in assay [5] (setting [8]) it was 99% (active); in assay [5] (at 50.0 µM), 99.4% (active); in assay [6] (setting [7]), 77% (active); in assay [6] (setting [8]), 99% (active); in assay [6] (at 50.0 µM) it was 99.2% (active).

These data come from PubChem BioAssay (NCI).
